High-throughput results from PubChem.
Hits are enriched below; roughly 4.1% of the tested compounds scored in any of these assays.
ssDAF12 agonist: S. stercoralis DAF-12 activation, primary screen | actives 1% (n = 370,000) | AID 652126 | HEK293 ssDAF-12/GRIP1 lit1-tk-luc reporter, luminescence; % of 3 µM dafachronic acid response | activation, % at 6.8 µM;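 active = activation above the mean over all tested compounds plus 3 SD, cut at about 0.9% in these data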;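 also: 0% = DMSO-only wells and 100% = 3 µM delta7-dafachronic acid wells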
hgDAF12 agonist: activates the H. glycines DAF-12 receptor ligand-binding domain | AID 687014 | HEK293 GAL4-hgDAF12 UAS-luciferase reporter, agonist luminescence; normalized to butyrate control | actives 1.8% (n = 370,000) | activation, % at 6.8 µM;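 active = activation above a cutoff set at the mean of all screened compounds plus 3 SD, cut at about 10% in these data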;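 also: 0% = DMSO wells and 100% = sodium butyrate wells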
DAX1 inh-1: inhibitors of human orphan nuclear receptor DAX1 (NR0B1). inhibition, % at 6.75 µM. P51843. AID 504766. HEK293 Gal4-DAX1 luciferase reporter, luminescence. actives 0.99% (n = 340,000);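 active = inhibition above the mean over all tested compounds plus 3 SD, cut at about 4.2% in these data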;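 also: 0% = DAX1-transfected cells with DMSO and 100% = empty-vector control cells with DMSO; inhibition shows as a rise in luminescence from relieved DAX1 repression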
Target sequence (P51843 207-470 limits assumed): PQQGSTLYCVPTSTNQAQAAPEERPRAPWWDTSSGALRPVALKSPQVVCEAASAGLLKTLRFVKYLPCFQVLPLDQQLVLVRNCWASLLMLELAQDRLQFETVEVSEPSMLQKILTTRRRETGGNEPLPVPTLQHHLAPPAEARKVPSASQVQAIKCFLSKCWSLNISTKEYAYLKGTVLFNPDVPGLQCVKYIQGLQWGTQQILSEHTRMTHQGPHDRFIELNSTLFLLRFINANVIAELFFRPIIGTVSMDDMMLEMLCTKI
DAX1 inh-2: DAX1 (NR0B1) inhibition, primary screen. HEK293T StAR-luciferase reporter, SF-1/DAX-1 repression relief. inhibition, % at 6.8 µM. actives 1.1% (n = 370,000). AID 652010;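 active = inhibition above the mean over all tested compounds plus 3 SD, cut at about 3.6% in these data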;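 also: 0% = DAX-1 cells with DMSO and 100% = cells lacking DAX-1 with DMSO; higher inhibition means more luminescence from relief of DAX-1 repression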
hcDAF-12 act: H. contortus DAF-12 activation, primary screen; HEK293 hcDAF-12 lit1-tk-luc reporter, luminescence; 0% DMSO, 100% Δ7-dafachronic acid; activation, % at 6.8 µM; actives 1.4% (n = 370,000);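 active = activation above the mean of all tested compounds plus 3 SD, cut at about 5.5% in these data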;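 also: 100% = response to 3 µM Δ7-dafachronic acid high control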
DAX1 conf: NR0B1 (human) inhibition, confirmation | shares compounds with DAX1 inh-2 | actives 87% (n = 2,400) | inhibition, % at 6.8 µM | HEK293T StAR-promoter luciferase reporter, SF-1/DAX-1 repression;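 active = inhibition above the average of every tested compound plus 3 SD, cut at about 3.8% in these data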;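 also: 0% = DAX-1 cells with DMSO and 100% = no DAX-1 control cells with DMSO; active compounds raise luminescence by relieving repression of the StAR reporter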
Target sequence (P51843 whole entry, looked up): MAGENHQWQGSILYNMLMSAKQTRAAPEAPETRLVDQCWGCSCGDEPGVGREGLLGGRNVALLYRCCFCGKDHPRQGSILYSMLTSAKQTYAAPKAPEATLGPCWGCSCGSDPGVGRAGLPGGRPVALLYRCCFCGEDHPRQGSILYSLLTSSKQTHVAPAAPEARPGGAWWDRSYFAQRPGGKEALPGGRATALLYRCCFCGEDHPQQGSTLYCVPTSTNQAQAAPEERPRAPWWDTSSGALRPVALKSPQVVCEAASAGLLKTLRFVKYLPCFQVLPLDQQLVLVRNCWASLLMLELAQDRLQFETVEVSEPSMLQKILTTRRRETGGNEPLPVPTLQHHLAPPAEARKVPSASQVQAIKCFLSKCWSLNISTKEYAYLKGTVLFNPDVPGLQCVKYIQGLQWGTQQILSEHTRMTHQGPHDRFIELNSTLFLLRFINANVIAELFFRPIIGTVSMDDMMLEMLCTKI
SF1 AF2mut Luc: counter-screen for DAX1 inhibitors: nonselective inhibitors with SF-1 AF2 mutant; AID 652136; actives 78% (n = 2,400); inhibition, % at 6.8 µM; HEK293 StAR-luciferase, luminescence; shares compounds with DAX1 inh-2;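 active = inhibition above the mean of all tested compounds plus 3 SD, cut at about 3% in these data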;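 also: 0% = DAX-1 transfected cells with DMSO and 100% = cells without DAX-1 with DMSO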
LXRb hcDAF ctr: counter-screen for hcDAF-12 agonists: agonists of human LXR-beta | shares compounds with hcDAF-12 act | HEK293 Gal4-LXR tk-luc reporter, luminescence, 24 h; normalized: DMSO 0%, positive control 100% | activation, % at 6.8 µM | 3,400 tested, under 10 active | AID 743027;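 active = mean percent activation of the reporter above a cutoff set as the average over tested compounds plus their standard deviation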
hcDAF12 ag: hcDAF-12 agonism, confirmation assay | shares compounds with hcDAF-12 act | HEK293 hcDAF-12 lit1-tk-luc reporter, luminescence; % of Δ7-dafachronic acid response | activation, % at 6.8 µM | actives 61% (n = 3,400);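 active = mean activation across triplicate tests above the threshold derived from the earlier primary screen, cut at about 5.5% in these data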;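 also: 0% = DMSO only wells and 100% = 3 µM Δ7-dafachronic acid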
hgDAF12 conf: confirmation of H. glycines DAF-12 agonists. shares compounds with hgDAF12 agonist. HEK293 GAL4-hgDAF12 luciferase reporter, agonist mode; percent of butyrate response. activation, % at 6.8 µM. actives 80% (n = 3,300);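 active = mean activation over triplicate wells above the hit cutoff derived from the earlier primary screen, cut at about 11% in these data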;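 also: 0% = DMSO low control and 100% = 2 mM sodium butyrate high control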
LXRb DAF12 ctr: counter-screen for DAF-12 agonists: agonists of human LXR-beta | 3,300 tested, under 10 active | shares compounds with hgDAF12 agonist | activation, % at 6.8 µM | AID 743051 | HEK293 Gal4-LXR luciferase reporter, 24 h;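 active = mean activation of the triplicate above a set limit carried over from the primary screen, none filed active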
Numbers without * were called inactive.

`CCOC(=O)c1ccc(CNC(=O)c2cc(COc3ccccc3SC)on2)o1` gave ssDAF12 agonist -0.2, hgDAF12 agonist 14.6*, DAX1 inh-1 2.0, DAX1 inh-2 5.4*, hcDAF-12 act 3.8, DAX1 conf 8.8*, SF1 AF2mut Luc 4.5*, hgDAF12 conf 17.8* and LXRb DAF12 ctr 0.8.
`C/C(=N\Nc1nccnc1Cl)c1ccc(F)cc1` gave ssDAF12 agonist 1.5*, hgDAF12 agonist 20.1*, DAX1 inh-1 2.1, DAX1 inh-2 9.6*, hcDAF-12 act 4.3, DAX1 conf 6.5*, SF1 AF2mut Luc 4.2*, hgDAF12 conf 11.2* and LXRb DAF12 ctr 0.4.
For COc1ccc2c(c1)Cc1sc(NC(=O)c3ccco3)nc1-2 the results were ssDAF12 agonist -0.3, hgDAF12 agonist 6.9, DAX1 inh-1 2.3, DAX1 inh-2 2.3 and hcDAF-12 act 4.5.
`COc1ccc(/C=C(\C#N)C(=O)OCC(=O)Nc2ccc(-c3nc4ccc(C)cc4s3)cc2)cc1` gave ssDAF12 agonist 2.7*, hgDAF12 agonist 20.7*, DAX1 inh-1 0.1, DAX1 inh-2 8.3*, hcDAF-12 act 8.4*, DAX1 conf 6.7*, SF1 AF2mut Luc 3.2*, LXRb hcDAF ctr 1.8, hcDAF12 ag 10.2*, hgDAF12 conf 20.7* and LXRb DAF12 ctr 1.0.
Screening O=C(Nc1ncccc1O)c1ccc(Cl)c(S(=O)(=O)N2CCCCCC2)c1 returned ssDAF12 agonist -1.1, hgDAF12 agonist -1.1, DAX1 inh-1 -1.5, DAX1 inh-2 0.6 and hcDAF-12 act -0.6.
For COC(=O)C[C@@H]1C=C[C@@H](NC(=O)c2ccccc2F)[C@@H](CO)O1 the results were ssDAF12 agonist -1.3, hgDAF12 agonist -0.2, DAX1 inh-2 -0.1 and hcDAF-12 act -0.7.
`Cc1nn2cc(-c3ccccc3)nc2s1` gave ssDAF12 agonist -0.7, hgDAF12 agonist 14.2*, DAX1 inh-1 -1.0, DAX1 inh-2 5.7*, hcDAF-12 act 4.2, DAX1 conf 10.3*, SF1 AF2mut Luc 7.5*, hgDAF12 conf 15.0* and LXRb DAF12 ctr 0.9.
Cc1ccc(NC(=S)NC2CCN(Cc3ccccc3)CC2)cc1C was read as ssDAF12 agonist -1.5, hgDAF12 agonist 0.2, DAX1 inh-1 -0.1, DAX1 inh-2 -0.2 and hcDAF-12 act -1.2.
`COc1ccc(-c2coc3cc(OC)ccc3c2=O)cc1` gave ssDAF12 agonist -0.3, hgDAF12 agonist 19.3*, DAX1 inh-1 4.0, DAX1 inh-2 5.8*, hcDAF-12 act 5.2, DAX1 conf 11.9*, SF1 AF2mut Luc 7.0*, hgDAF12 conf 12.8* and LXRb DAF12 ctr 0.9.
Cc1cccc(C(=O)OCC(=O)N2c3ccccc3CC2C)c1C (stereo not drawn) was read as ssDAF12 agonist -1.0, hgDAF12 agonist 3.8, DAX1 inh-1 0.2, DAX1 inh-2 -0.7 and hcDAF-12 act -2.2.
Screening CCn1c(C)cc(C(=O)CN2C(=O)c3ccccc3S2(=O)=O)c1C returned ssDAF12 agonist -2.1, hgDAF12 agonist -10.3, DAX1 inh-1 -3.1, DAX1 inh-2 -3.5 and hcDAF-12 act -3.8.
For CC/C(=N\NC(=O)c1ccoc1C)c1ccc(C)o1 the results were ssDAF12 agonist 2.1*, hgDAF12 agonist 22.8*, DAX1 inh-1 1.0, DAX1 inh-2 7.1*, hcDAF-12 act 9.2*, DAX1 conf 2.4, SF1 AF2mut Luc 2.7, LXRb hcDAF ctr -0.1, hcDAF12 ag 1.7, hgDAF12 conf 9.3 and LXRb DAF12 ctr 0.3.
For CCC1CCC/C1=N\NC(=O)c1ccoc1C (stereo not drawn) the results were ssDAF12 agonist 0.5, hgDAF12 agonist 16.9*, DAX1 inh-1 0.9, DAX1 inh-2 11.4*, hcDAF-12 act 4.5, DAX1 conf 0.0, SF1 AF2mut Luc -0.5, hgDAF12 conf 5.5 and LXRb DAF12 ctr 0.1.
O=C(O)CCCCn1c(SCc2cc(=O)n3cc(Cl)ccc3n2)nc2ccsc2c1=O was read as ssDAF12 agonist 0.1, hgDAF12 agonist 0.1, DAX1 inh-1 -0.1, DAX1 inh-2 0.6 and hcDAF-12 act -0.6.
For Cc1ccc(NC(=O)CSCC(=O)NCc2ccco2)cc1 the results were ssDAF12 agonist -1.1, hgDAF12 agonist 1.0, DAX1 inh-1 -0.1, DAX1 inh-2 -0.5 and hcDAF-12 act -1.6.
Screening CC(C)(C)NC(=O)C(Cc1ccccc1)NS(=O)(=O)c1ccc2c(c1)CCC(=O)N2 (stereo not drawn) returned ssDAF12 agonist -1.4, hgDAF12 agonist -0.4, DAX1 inh-1 0.4, DAX1 inh-2 -0.3 and hcDAF-12 act 0.2.
For COc1cc(-c2cc(NC=O)c3ncc(-c4ccccc4)n3c2)cc(OC)c1OC the results were ssDAF12 agonist -1.1, hgDAF12 agonist -2.5, DAX1 inh-2 -1.1 and hcDAF-12 act -2.5.
For CC(NC(C)c1ccccc1Cl)C(=O)Nc1cccc(S(=O)(=O)N2CCCCC2)c1 (stereo not drawn) the results were ssDAF12 agonist -1.1, hgDAF12 agonist -4.1, DAX1 inh-1 -1.0, DAX1 inh-2 -0.6 and hcDAF-12 act -0.2.
For Cc1cc(C)c(C#N)c(SCc2nnc(-c3ccccc3[N+](=O)[O-])o2)n1 the results were ssDAF12 agonist 0.8, hgDAF12 agonist 16.5*, DAX1 inh-1 0.1, DAX1 inh-2 5.1*, hcDAF-12 act 3.8, DAX1 conf 17.8*, SF1 AF2mut Luc 4.6*, hgDAF12 conf 11.4* and LXRb DAF12 ctr 0.9.
COc1ccccc1C(=O)NNC(=O)c1cccc(Cl)c1 was read as ssDAF12 agonist 0.7, hgDAF12 agonist 17.1*, DAX1 inh-1 1.1, DAX1 inh-2 5.6*, hcDAF-12 act 13.2*, DAX1 conf 14.0*, SF1 AF2mut Luc 7.9*, LXRb hcDAF ctr 1.0, hcDAF12 ag 7.5*, hgDAF12 conf 16.5* and LXRb DAF12 ctr 0.7.
